Activity calls are given as the source filed them. No stated cut-off is given here; in the data, active means inhibition above about 30%; inactive means the rest.

The assay concerns transactivating tegument protein VP16 (Human herpesvirus 1), Gal4-VP16 luciferase reporter. The experiment in a line: repression of VP16-driven luciferase reporter – cell-based, luminescence, high throughput, counter-screen for SRC3 inhibitor project (AID 588794). The following applies: mammalian cells, at 3.6 µM, stronger effect = higher value. For orientation: A reporter such as luciferase makes a cellular process visible.
A word on the inhibition: it is the change of the read-out against control, counted positive when it falls. Turning to `COc1ccc2nc(C)cc(SCC(=O)N/N=C/c3ccc(O)cc3O)c2c1`, the inhibition is 18.7% (inactive). With `CCOC(=O)c1c(Nc2ccccc2OCCOC)n[nH]c1C`, the inhibition was -0.92% (inactive). On to `O=C(OC1C2CCC1C1CN(CCc3ccccc3)CC12)c1ccccc1` (centres undefined), for which the inhibition is 18% (inactive).

Regarding `CCN(c1ccccc1)S(=O)(=O)c1ccc(C(=O)Nc2nnc(-c3ccco3)o2)cc1`, the inhibition was 9.19% (inactive). With `C=CC[C@@H](CC(=O)N(CCO)Cc1ccccc1)C(=O)N[C@@H](C)COC(=O)[C@@H](CC=C)Cc1ccc(F)cc1`, the inhibition is -1.92% (inactive). As for `COc1ccc(C2OC(=O)CC2C(=O)NCc2ccc(F)cc2)cc1OC` (centres undefined), the figure is -5.19% (inactive); as for `CCCCCn1c(=O)[nH]c2cc(C(=O)N3CCN(c4ccc(C(C)=O)cc4)CC3)ccc2c1=O`, 21.7% (inactive). Then `CC(=O)Nc1ccc(C(=O)N/N=C/c2cc(Br)cc(Br)c2O)cc1`, with 11.2% (inactive); and `O=C(Nc1ccc([N+](=O)[O-])cc1)Nc1nc(-c2ccc(Cl)s2)cs1`, with 71.6% (active).

With `CCCCN(CCCC)C(=O)CSc1nnc(-c2cc(OC)c(OC)c(OC)c2)o1`, the inhibition is 4.79% (inactive). As for `COc1ccc(CCNC(=O)C(C)n2nc(C)c3c(C)n(-c4ccc(C)cc4)nc3c2=O)c(OC)c1` (centres undefined), the figure is 30.4% (active); as for `COc1ccccc1NC(=O)Nc1nnc(Cc2ccc(F)cc2)s1`, 9.25% (inactive). As for `CC(=O)c1cccc(NC(=O)c2cc(S(=O)(=O)N3CCOCC3)cs2)c1`, the inhibition is 1.82% (inactive). Then `O=C(CCN1CCOCC1)N/N=C/c1cc(Br)cc(Br)c1O`, with 7.46% (inactive); and `O=C(Nc1nc2ccccc2s1)C1c2ccccc2Oc2ccccc21`, with 21.4% (inactive). Then `COc1ccc(NC(=O)c2cc3c(-c4ccc(OC)c(OC)c4)nn(C)c3s2)cc1OC`, with 10.5% (inactive); and `COc1cccc(/C=N/NC(=O)c2ccc(=O)n(C)c2)c1O`, with 9.91% (inactive); and `Cn1nnnc1Sc1ncnc2scc(-c3ccccc3)c12`, with 2.99% (inactive). Then `CCOC(=O)N1CCC2(CC1)C(C#N)=C(N)Oc1n[nH]c(CSc3ccc(C)cc3)c12`, with -6.53% (inactive); and `FC(F)(F)c1cccc(NC(=S)N(CCCN2CCCC2)Cc2cccn2Cc2ccc(Cl)cc2)c1`, with 0.12% (inactive); and `CC(C)(C)c1csc(Sc2ccc([N+](=O)[O-])cn2)n1`, with -8.39% (inactive). `O=C(C1CCC1)N1CCN(c2ccnc3cc(Cl)ccc23)CC1`: the inhibition was 6.97% (inactive). Then `CN(C)c1cc[n+](CC(=O)Nc2ccc(Oc3ccccc3)cc2)cc1`, with 20.2% (inactive); and `CCc1nc2ccccc2c(=O)n1NCCc1ccccc1`, with 2.67% (inactive). Then `Cc1nccc(-c2ccc(-n3cnc4ccccc43)cc2)n1`, with 12.4% (inactive); and `Cc1nc2c(-c3ccc(F)cc3)cnn2c(N)c1-c1ccc(F)cc1`, with 9.51% (inactive); and `COC(=O)c1sc(NC(=O)c2cc(-c3ccccc3)nc3ccccc23)c(C#N)c1C`, with 38.6% (active). With `CCN(CC)S(=O)(=O)c1cccc(NC(=O)Nc2cccc(C(F)(F)F)c2)c1`, the inhibition was 18% (inactive). As for `Nc1ccccc1SCC(=O)Nc1nc(-c2ccccc2)cs1`, the figure is 48.4% (active); as for `CC(=O)c1c(O)cc2c3c1OC(C)(C)C1CCC(C)(CC31)O2` (centres undefined), 30.9% (active); as for `C=CCc1cc(C(=O)N2CCCCC2)ccc1O`, 19.9% (inactive). Then `CCc1[nH]nc2c1C(C1C=CCCC1)C(C#N)=C(N)O2` (centres undefined), with 21.2% (inactive); and `O=C(CSc1nnc(COc2ccc(Cl)cc2)o1)N1CCOCC1`, with -7.96% (inactive); and `COc1ccc(CN(C)C(=O)c2cccc(NC(=O)CC3SC(N4CCCCC4)=NC3=O)c2)c(OC)c1` (centres undefined), with 30.3% (active).

As to `COc1cccc(/C=N/Nc2nc3ccccc3n3cnnc23)c1O`, the inhibition was 1.79% (inactive). Then `COc1ccc(Oc2ccc(/C=C/C(=O)c3ccc(O)cc3)cc2[N+](=O)[O-])cc1`, with -5.56% (inactive); and `Cc1sc(-c2ccccn2)nc1OC(=O)c1ccc(F)cc1F`, with 16.1% (inactive). For the compound `CCc1nc2ccccc2c(C(=O)OCC(=O)Nc2cccc(S(=O)(=O)N3CCOCC3)c2)c1C`, the inhibition was 8.71% (inactive). Consider `Cc1ccc(C(=O)NC2c3ccccc3-c3ccccc32)cc1`, for which the inhibition was 12.1% (inactive).

For the origin of these results see PubChem BioAssay.
